# Screening results as filed in PubChem BioAssay.
# PABP FP inh: blocks human PABP binding to poly(A) RNA. P11940. fluorescence polarization. inhibition, % at 35 µM. 290,000 compounds, 1% hits;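 further: calls also rest on retests at 20 µM and on dose response follow-up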
# eIF4H FP inh: inhibitors of RNA binding by human eIF4H | eIF4H fluorescence polarization binding assay | inhibition, % at 35 µM | Q15056 | 290,000 compounds, 0.94% hits;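 further: calls also rest on retests at 20 µM and on dose response follow-up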
# MLLE-PAM2 inh: blocks PAM2 peptide binding to the PABP1 MLLE domain. P11940. GST-MLLE / FITC-PAM2 fluorescence polarization. inhibition, % at 20 µM. 360,000 compounds, 0.36% hits. AID 588489; in the data active means inhibition above about 35%, passing the limit was not always enough;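 further: plate controls were DMSO wells with GST-MLLE for no effect and wells lacking GST-MLLE protein for full effect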
# eIF4E 4G PPI: eIF4E/eIF4G interaction inhibition in translation initiation | P63073+Q04637 | TR-FRET eIF4E-eIF4GI(517-606) binding, 2 h | inhibition, % at 21.7 µM | 220,000 compounds, 0.37% hits;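 active means inhibition above about 30%, limit read from the data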;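 further: 0% = full FRET control wells and 100% = background wells lacking eIF4GI fragment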
# PERK inh: human PERK inhibition, primary cell-based screen | Q9NZJ5 | CHO PERK-DD fusion, SEAP luminescence translation reporter | inhibition, % at 5.6 µM | 220,000 compounds, 0.17% hits | AID 1416;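 active means inhibition above the mean inhibition of all tested compounds plus 3 SD, set separately per screening campaign, cut at about 2.9% in these data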;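 further: PERK kinase domain activated by AP20187 dimerizer at 100 nM; 0% = DMSO with dimerizer and 100% = rapamycin at 8.4 µM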
# An asterisk follows results filed as active; ? = inconclusive; nt = not tested or not shown; + = active, no number; [ ] = remark or other dose. An excerpt weighted towards active compounds, which were near 1.6% of everything screened. Unless noted, how the calls were made is not given here.
SMILES,PABP FP inh,eIF4H FP inh,MLLE-PAM2 inh,eIF4E 4G PPI,PERK inh
Cc1ccc2c(=O)cc(C(=O)NC3CCS(=O)(=O)C3)oc2c1C (stereo not drawn),0,2,3,nt,nt
Cc1ccccc1NC(=O)CSc1nnc(C)c(=O)[nH]1,4,-5,43*,-1,1
Cc1ccc(S(=O)(=O)N2[C@H](C(C)C)[C@H]3[C@H]4C(=O)N(c5ccccc5)C(=O)[C@H]4CC(=O)[C@H]3[C@@H]2c2ccccc2)cc1,nt,nt,6,nt,nt
COc1ccc(OCCC(=O)OCC(=O)Nc2cccc(S(=O)(=O)N3CCOCC3)c2)cc1,-5,-2,-20,1,3.3*
C#Cc1ccc([C@@H]2C=C(C(=O)NC3CC3)O[C@H](OCCCCO)C2)cc1,-10,-8,-1,97*,nt
c1ccc(-n2nnc3cnccc32)cc1,2,-11,5,31*,0
COc1ccc(Cl)c(NC(=O)C/C(C)=N/NC(=O)CCc2ccccc2)c1,0,1,-12,nt,nt
COc1ccccc1-n1c(N)c(C(N)=O)sc1=S,-9,1,41*,12,0
O=C(Cc1nnc(NC(=O)c2ccccc2)s1)N/N=C/c1ccco1,6.2*,82,-13,4,0
Nc1nc2c(ncn2[C@@H]2O[C@H](CNS(=O)(=O)c3cccnc3)[C@@H](O)[C@H]2O)c(=O)[nH]1,nt,nt,2,nt,nt
CCCCCCCCCCCCCCCCn1cc[n+](CC(C)=O)c1,5,12,-30,68*,1
COc1ccccc1NC(=O)COC(=O)CCn1c(C)csc1=O,nt,nt,10,nt,nt
CCN1/C(=C/c2cccc[n+]2C)Sc2ccc(OC)cc21,48,-9,-140,nt,nt
Cc1nc(S/C(=C/c2ccc(-c3cc(Cl)ccc3C)o2)C(=O)O)n[nH]1,11*,60,-12,-1,1
O=C(COC(=O)c1n[nH]c(=O)c2ccccc12)Nc1cccc(S(=O)(=O)N2CCOCC2)c1,nt,nt,2,nt,nt
COC(=O)COc1ccc(S(=O)(=O)NCc2ccc3c(c2)OCO3)cc1C,-4,4,3,nt,nt
Cc1ccc(CNC(=O)c2ccc(-n3cccc3)cc2)cc1,6,72,-12,38*,-1
Cc1ccc(NC(=O)C2CCN(S(=O)(=O)c3ccc4ccccc4c3)CC2)nc1,nt,nt,9,nt,nt
O=C(CSc1nnc(N2CCCC2)n1-c1ccccc1Cl)N1CCN(c2ccccn2)CC1,nt,nt,3,nt,nt
COc1cc2c(cc1OC)CN(C(=O)COc1ccccc1C#N)CC2,2,-16,7,nt,nt
O=c1c2ccccc2c(C=NCc2ccccn2)c(O)n1-c1ccccc1,3.8*,90*,-13,-2,-1
O=C(NCc1ccco1)c1ccc([N+](=O)[O-])o1,+,89*,8,16,1
Cc1cccc(-c2nnc(SCC3CNC(=O)O3)n2-c2ccc(Cl)cc2)c1 (stereo not drawn),1,0,-129,45*,-1
CC1CCc2nn(CC(=O)N3CCCCCC3)cc2C1 (stereo not drawn),-5,-4,-2,77*[fluorescence artefact?],-1
CC(C)Cn1c(N)c(C(=O)COC(=O)c2cc(C3CC3)nc3ccccc23)c(=O)n(C)c1=O,118*,-12,nt,2,0
SMILES,PABP FP inh,eIF4H FP inh,MLLE-PAM2 inh,eIF4E 4G PPI,PERK inh
COC(=O)COc1ccc(C2NC(=O)NC(c3ccccc3)=C2C(C)=O)cc1Br (stereo not drawn),-12,-12,-15,nt,nt
CCCCc1cc(=O)oc2c(CN3CCCC3)c(O)ccc12,15,22,4,nt,-1
Cc1ccc2c(c1)c1n[nH]c(=S)nc1n2CCc1ccccc1,6,-4,41*,nt,nt
S=c1[nH]nc(-c2ccccc2)n1/N=C/C=C/c1ccco1,-16,91,-11,-1,0
CC(C)Cc1ccc(-c2cc3nc(NCC4CC4)ccn3n2)cc1,nt,nt,-4,nt,nt
O=C1c2ccccc2C(=O)N1c1cccc2cccnc12,-7,64*,11,-4,1
COc1ccc2ccccc2c1C1CC(=O)N2CN(C)CSC2=C1C#N (stereo not drawn),22,4,6,49*[fluorescence artefact?],1
O=C(CSc1nc2ccccc2o1)c1cc2ccccc2oc1=O,-2,22,38*,0,-1
O=C(CN1C(=O)NC2(CCCCC2)C1=O)Oc1ccc2c(C(F)(F)F)cc(=O)oc2c1,nt,nt,44*,nt,nt
COc1ccc(C2=C(N)c3ccccc3C2=O)cc1,-10,-12,10,-6,0
Cc1ccccc1NC(=O)CSc1nnc(-c2ccco2)c(-c2ccco2)n1,69*,99*,21,14,1
CCN(C[C@H]1N[C@@](CC)(C(=O)OC)[C@H]2C(=O)N(C)C(=O)[C@@H]12)S(=O)(=O)c1ccc(OC(F)(F)F)cc1,nt,nt,-5,nt,nt
COc1ccc(-n2c(C)cc(/C=C(\C#N)C(=O)NCc3ccco3)c2C)cc1,0.2*,57,14,5,0
O=C(/C=C/c1ccc(-c2ccccc2[N+](=O)[O-])o1)c1ccco1,17,69,52*,5,1
CN(CCO)c1nc(N)c2c(N)nc3c(c2c1C#N)CC(=O)N3C1CCCC1,77*,?,nt,3,-1
CC(/C=N/n1c(-c2cccnc2)n[nH]c1=S)=C\c1ccco1,51*,76*,2,0,1
Cc1cccc(-c2noc(CN(C(=O)c3ccc4c(c3)OCO4)C(C)C)n2)c1,8,-3,-1,nt,1
CCOC(=O)c1[nH]c(=S)[nH]c1C,nt,nt,16,nt,nt
Cn1nc(C(C)(C)C)cc1C(=O)O,-7,-10,8,3,1
N#C/C(=N\Nc1ccc(Cl)cc1)C(=O)c1ccccc1,-4,-3,14,62*[fluorescence artefact?],0
CCN(CC)CCOC(=O)C(c1ccccc1)c1ccccc1,-1,-8,-11,0,1
Cc1ccc(Cn2c(C(C)Nc3nc(-c4ccc(C)cc4)cs3)nc3cc(Cl)c(Cl)cc32)cc1 (stereo not drawn),18,85*,2,nt,nt
COCCn1c(C)cc(C(=O)CSc2nnc(-c3cccnc3)n2-c2ccccc2F)c1C,124*,130,-60,1,0
O=C(/C=N/O)Nc1cccnc1,8,2,-2,0,1
Cc1onc(-c2ccccc2)c1C(=O)NC(=S)NNC(=O)c1ccncc1,-12,12,42*,-5,0
SMILES,PABP FP inh,eIF4H FP inh,MLLE-PAM2 inh,eIF4E 4G PPI,PERK inh
CC(C)CC(=O)NC(=S)NNC(=O)c1ccc(NC(=O)C2CCCCC2)cc1,+,61*,1,-1,1
CC1=CC(=O)c2c(O)ccc(O)c2C1=O,111*,112*,nt,63*,1
CC12CCCCN1CCCc1c2[nH]c2ccccc12 (stereo not drawn),?,?,40*,-3,0
COc1ccc(OCC(=O)N/N=C/c2ccc(O[C@@H]3O[C@H](CO)[C@@H](O)[C@H](O)[C@H]3O)cc2)cc1,-2,-2,-1,-2,3.4*
O=C(Nc1cc(Cl)ccc1Cl)c1noc2c1CCCC2,17,-7,7,-15,nt
Cc1ccc(-c2cnc(C(O)c3cc(F)cc(Cl)c3)[nH]2)cc1 (stereo not drawn),nt,nt,-3,nt,nt
CN(C)c1oc(-c2ccccc2[N+](=O)[O-])nc1C#N,7,-6,42*,11,0
O=C(O)c1ccc2nc(-c3ccco3)c(-c3ccco3)nc2c1,90*,98*,50*,12,2
